Screening results (PubChem)
Rows were chosen to be rich in hits. Some 0.42% of all compounds tested hit in one or more screens of this group.
N370S GC mod: inhibitors or activators of N370S glucocerebrosidase for Gaucher disease | P04062 | N370S GC spleen homogenate, 4MU-glucoside fluorescence | Potency, µM (series often up to 59.4 µM), actives largely listed as inhibitors | 330,000 tested, 0.092% active | AID 2101
GAA inhib: inhibitors of human lysosomal alpha-glucosidase; Potency, µM (top dose mostly 76.9 µM), hits mostly inhibitors; purified human GAA, 4-MU-alpha-glucoside fluorescence; 200,000 tested, 0.005% active; P10253; AID 1466
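Read-out is 4-methylumbelliferone fluorescence (Ex 365/Em 440 nm) after NaOH/glycine stop at pH 10. Enzyme 4 nM, substrate 400 uM, pH 5.0 citrate buffer, 20 min room temperature; AC50 from Hill-equation concentration-response.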
GAA glycogen mod: inhibitors or activators of human alpha-glucosidase glycogen cleavage; 300,000 tested, 0.38% active; Potency, µM (titrated, usually from 76.4 µM), hits mostly inhibitors; recombinant GAA, glycogen substrate, Amplex Red glucose oxidase fluorescence; AID 2100; P10253;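 note: the screen sought inhibitors and activators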
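qHTS, 1536-well; enzyme 4 nM final; cpd up to 77 uM; substrate bovine liver glycogen 30 ug; 50 mM citrate/phosphate pH 5.0, 0.01% Tween-20; 37 C, 40 min; Amplex Red detection 45 min RT; Hill fit → AC50.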
Lamin A splicing: modulators of lamin A splicing. HeLa LMNA splicing GFP/RFP minigene ratio, 48 h. Potency, µM (series often up to 46.1 µM), most hits filed as inhibitors. 200,000 tested, 0.01% active; active = well fitted inhibition curve with a large enough effect in the signal ratio, with a control signal flat, not every such curve was filed as active; inconclusive = small, poorly fitted or top-dose-only effect, or effect the other way, or a change in a side signal; the % refers to the signal ratio
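Read-out is the ratio of GFP to DsRed2 object intensity, acquired by 488 nm laser-scanning cytometry on HeLa lamin A-EGFP minigene reporter cells. Compound incubation 48 hrs at 37 °C in Opti-MEM with 2% FBS; DMSO 0.5% final.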
aGlu spleen mod: lysosomal alpha-glucosidase (human) modulation; P10253; human spleen homogenate, 4-MU-alpha-glucoside fluorescence; Potency, µM (doses to about 79.9 µM), hits mostly inhibitors; 240,000 tested, 0.006% active
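AC50 values come from Hill-equation fits of concentration-response data, normalized to no-enzyme and full-activity controls. Enzyme source: 1 ug human spleen homogenate; 1 mM fluorogenic 4-MU glucoside, pH 5.0 citrate buffer, 37 C, 40 min.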
Hits are given with their value; 0 = inactive; ? = inconclusive; - = no result shown; ! = not confirmed by another sample; [ ] = another dose, or the depositor's remark. Unless noted, calls come from the whole dose curve; as a rule, active = well fitted curve in the direction sought with a large enough effect; inconclusive = small, poorly fitted or top-dose-only effect, or another doubt; inactive = no such curve, though single readings can be large; an effect the other way counts as inactive or inconclusive.

SMILES	N370S GC mod	GAA inhib	GAA glycogen mod	Lamin A splicing	aGlu spleen mod
CCOc1ccc(N(CC)S(=O)(=O)c2c(C)[nH]c(=O)[nH]c2=O)cc1	0	-	0	-	-
Cc1cc(C(F)(F)F)nn1CC(=O)NNC(=S)Nc1ccc(Cl)cc1	0	0	0	0	0
COc1ccccc1N1CCN(/N=C/c2ccc(O)c(O)c2)CC1	0	0	2.8µM	-	0
CN(C)c1ccc(-c2ccc3ncnc(NC4CC4)c3c2)cc1	0	-	-	?	0
Cc1cc(NC(=O)CCS(=O)(=O)c2ccc3c(c2)NC(=O)C(C)S3)ccc1Br (centres undefined)	8.9µM	-	-	-	-
CC1(C(=O)O)NCCc2cc(O)c(O)cc21 (centres undefined)	0	-	-	-	0
COc1cc(/C=N/Nc2nncn2/N=C/c2ccc(O)c(OC)c2)ccc1O	0	0	10µM	0	0
Cc1cccc(CNc2ccnc(-c3ccccc3Cl)n2)c1	7.1µM	-	-	?	0
COc1ccc(N/C=C2/Sc3ccccc3NC2=O)cc1	0	0	20µM	-	0
NC(N)=NCCC[C@H](NC(=O)CC1(CC(=O)N2CCN(C3c4ccccc4NC(=O)c4ccccc43)CC2)CCCC1)C(=O)NCCn1c(=O)n(-c2ccccc2)n(-c2ccccc2)c1=O (some centres undefined)	18µM	-	-	-	0
CCOCC	0	-	-	-	0
O=C1C=CC2=C3c4cc(O)c(O)cc4C[C@@]3(O)COC2=C1	0	-	-	-	0
OCc1ccc(-c2ccc(-c3ccc(CO)s3)o2)s1	?	-	-	-	0
O=C1c2ccccc2C(=O)N1CCc1c[nH]c2ccccc12	0	?	0	0	0
Cc1[nH]n(-c2ccc(Cl)c(Cl)c2)c(=O)c1CCO	0	0	22µM	-	0
CC(=O)NCCNc1ncnc2ccc(-c3c(C)noc3C)cc12	0	-	-	?	0
COc1ccc(OC)c(-c2nnc3n2N=C(c2ccccc2OC)CS3)c1	0	-	-	-	0
CC(N)(C(=O)O)c1cccc(CC(=O)O)c1 (centres undefined)	0	-	-	-	0
Cc1cc(C)cc(N(CC(=O)NC2CCC(C)CC2)S(=O)(=O)c2c(C)[nH]c(=O)[nH]c2=O)c1 (centres undefined)	0.4µM	-	0	-	0
CCCCS(=O)(=O)N1C2=NC(C(=O)OC)=C(C(=O)OC)[C@@H]3Nc4ccccc4[C@]23C[C@H]1C(=O)OC	0[12.8 µM]	-	-	?	0[17.4 µM]
Cc1cc(C)nc(NNC2=CC(=[N+]3CCCC3)CCC2)n1	0	0	2.2µM	0	0
COc1cccc2c1OC(=O)CC2c1ccccc1C (centres undefined)	0	-	-	-	0
CN(C)CCCN(C(=O)c1ccc(S(=O)(=O)N2CCCCC2)cc1)c1nc2cc3c(cc2s1)OCO3	?	-	0	-	-
CCOC(=O)c1c(CSc2ccccc2)n(C)c2cc(Br)c(OC)c(O)c12	0	-	0	-	-
CC(=O)N=c1sc2ccccc2n1C	0	0	0	0	0
SMILES	N370S GC mod	GAA inhib	GAA glycogen mod	Lamin A splicing	aGlu spleen mod
OC[C@@H]1O[C@H](O)[C@H](O)[C@@H](O)[C@@H]1O	0	-	-	-	0
O=C(CN1CCN(c2ccc(O)cc2)CC1)Nc1cc([N+](=O)[O-])ccc1Cl	0	0	11µM	0	0
Cc1noc(C)c1-c1ccc2ncnc(N3CCN(C)CC3)c2c1	0	-	-	7.08µM	0
CCOC(=O)c1cc2oc(C(c3nnnn3C3CCCCC3)N3CCOCC3)cc2[nH]1 (centres undefined)	13µM	0	0	?	0
Cc1ccc(S(=O)(=O)NNC(=O)c2snnc2C)cc1	0	0	25µM	0	0
Cn1c(=O)c2c(nc(N/N=C/c3ccco3)n2C)n(C)c1=O	0	?	8.9µM	-	0
NNC(=O)c1cc2cc3ccccc3nc2s1	0	0	?	-	-
O=C(O)c1ccc(-c2nc(-c3ccc(Cl)c(Cl)c3)cs2)cc1	0	0	0	-	0
CC1Sc2ccc(S(=O)(=O)CCC(=O)Nc3cc(F)ccc3F)cc2NC1=O (centres undefined)	10µM	-	-	-	-
